Measurements published in the supplement of paper PMC11001985.

The targets below were run with C#CCNC(=O)CCSSCCC(=O)NCCc1ccc(C=O)c(C=O)c1 (assay: lysine labeling ratio R10:1 (500 µM / 50 µM probe), SILAC-ABPP in living cells; higher = lower intrinsic lysine reactivity toward the probe, active = 2 or less). Conditions: HeLa; probe concentrations 500 vs 50 µM.
Procedure, shortened: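 For each lysine, R is the median over forward and reverse replicates of the filtered median MS1 peptide ratio of high probe to low probe. The probe, an alkyne-tagged, disulfide-linked lysine probe, was given at 500 µM or 50 µM to living SILAC light and heavy HeLa cells in PBS at room temperature, with label swaps. Values are capped at 20.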

Chain of UniProt Q14980 (Q14980 whole entry): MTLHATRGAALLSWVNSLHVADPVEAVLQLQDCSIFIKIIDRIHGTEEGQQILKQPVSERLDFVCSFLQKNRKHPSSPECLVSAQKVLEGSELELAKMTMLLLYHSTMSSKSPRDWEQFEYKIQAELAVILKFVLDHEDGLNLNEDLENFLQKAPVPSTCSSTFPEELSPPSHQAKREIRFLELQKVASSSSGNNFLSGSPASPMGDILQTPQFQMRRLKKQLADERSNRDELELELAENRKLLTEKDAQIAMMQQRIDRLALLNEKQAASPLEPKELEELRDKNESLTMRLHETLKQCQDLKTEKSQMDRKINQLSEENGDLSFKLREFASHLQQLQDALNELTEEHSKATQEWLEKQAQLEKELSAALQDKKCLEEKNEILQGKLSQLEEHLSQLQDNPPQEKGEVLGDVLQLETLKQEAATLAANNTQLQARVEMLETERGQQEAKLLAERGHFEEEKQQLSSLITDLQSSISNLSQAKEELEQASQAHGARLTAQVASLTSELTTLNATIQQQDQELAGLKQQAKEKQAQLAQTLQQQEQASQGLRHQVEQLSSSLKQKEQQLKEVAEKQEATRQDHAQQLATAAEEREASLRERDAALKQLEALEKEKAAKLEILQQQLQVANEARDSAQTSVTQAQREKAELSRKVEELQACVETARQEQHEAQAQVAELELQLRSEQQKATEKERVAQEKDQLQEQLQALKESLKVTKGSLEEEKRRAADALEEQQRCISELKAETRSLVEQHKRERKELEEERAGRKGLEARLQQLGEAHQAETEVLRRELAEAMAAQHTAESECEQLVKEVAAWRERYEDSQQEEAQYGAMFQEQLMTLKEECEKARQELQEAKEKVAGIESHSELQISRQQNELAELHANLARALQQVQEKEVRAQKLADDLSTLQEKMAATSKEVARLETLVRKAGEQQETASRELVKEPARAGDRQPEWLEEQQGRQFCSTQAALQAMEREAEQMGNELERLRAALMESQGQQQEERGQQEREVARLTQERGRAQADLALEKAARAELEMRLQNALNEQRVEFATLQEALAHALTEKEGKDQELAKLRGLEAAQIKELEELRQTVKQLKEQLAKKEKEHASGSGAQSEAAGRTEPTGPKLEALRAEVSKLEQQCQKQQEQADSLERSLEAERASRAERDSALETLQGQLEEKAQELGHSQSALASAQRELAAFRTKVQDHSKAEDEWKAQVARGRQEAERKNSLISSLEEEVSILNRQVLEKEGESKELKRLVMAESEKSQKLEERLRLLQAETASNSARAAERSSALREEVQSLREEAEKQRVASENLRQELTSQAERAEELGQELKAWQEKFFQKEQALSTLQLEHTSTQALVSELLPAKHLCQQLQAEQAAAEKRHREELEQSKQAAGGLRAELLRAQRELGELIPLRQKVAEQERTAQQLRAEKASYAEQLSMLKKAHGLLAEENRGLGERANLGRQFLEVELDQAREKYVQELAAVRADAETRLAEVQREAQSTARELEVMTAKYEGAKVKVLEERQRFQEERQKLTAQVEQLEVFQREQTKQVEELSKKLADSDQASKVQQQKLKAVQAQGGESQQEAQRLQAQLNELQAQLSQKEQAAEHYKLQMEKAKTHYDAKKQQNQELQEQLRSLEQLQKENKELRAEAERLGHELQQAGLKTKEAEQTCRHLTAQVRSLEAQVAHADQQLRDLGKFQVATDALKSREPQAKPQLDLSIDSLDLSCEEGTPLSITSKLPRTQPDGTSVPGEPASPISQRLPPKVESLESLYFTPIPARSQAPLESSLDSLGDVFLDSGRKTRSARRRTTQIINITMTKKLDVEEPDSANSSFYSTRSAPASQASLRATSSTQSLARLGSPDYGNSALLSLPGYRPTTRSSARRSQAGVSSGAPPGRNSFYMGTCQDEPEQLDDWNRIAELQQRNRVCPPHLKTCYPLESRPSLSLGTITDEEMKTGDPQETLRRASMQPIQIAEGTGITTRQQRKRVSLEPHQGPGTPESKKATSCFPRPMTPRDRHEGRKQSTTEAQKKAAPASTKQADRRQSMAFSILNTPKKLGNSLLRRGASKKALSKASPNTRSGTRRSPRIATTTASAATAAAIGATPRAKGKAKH
Chain of UniProt Q9Y624 (Q9Y624 whole entry, stated change not applied): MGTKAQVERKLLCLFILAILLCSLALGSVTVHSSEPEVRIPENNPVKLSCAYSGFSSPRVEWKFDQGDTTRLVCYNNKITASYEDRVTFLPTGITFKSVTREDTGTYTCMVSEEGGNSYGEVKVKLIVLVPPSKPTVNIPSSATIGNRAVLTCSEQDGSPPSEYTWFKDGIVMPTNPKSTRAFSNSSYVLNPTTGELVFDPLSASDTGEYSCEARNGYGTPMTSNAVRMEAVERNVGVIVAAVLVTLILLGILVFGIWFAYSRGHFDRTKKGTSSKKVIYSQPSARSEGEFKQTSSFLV
Chain of UniProt P05783 (P05783 whole entry): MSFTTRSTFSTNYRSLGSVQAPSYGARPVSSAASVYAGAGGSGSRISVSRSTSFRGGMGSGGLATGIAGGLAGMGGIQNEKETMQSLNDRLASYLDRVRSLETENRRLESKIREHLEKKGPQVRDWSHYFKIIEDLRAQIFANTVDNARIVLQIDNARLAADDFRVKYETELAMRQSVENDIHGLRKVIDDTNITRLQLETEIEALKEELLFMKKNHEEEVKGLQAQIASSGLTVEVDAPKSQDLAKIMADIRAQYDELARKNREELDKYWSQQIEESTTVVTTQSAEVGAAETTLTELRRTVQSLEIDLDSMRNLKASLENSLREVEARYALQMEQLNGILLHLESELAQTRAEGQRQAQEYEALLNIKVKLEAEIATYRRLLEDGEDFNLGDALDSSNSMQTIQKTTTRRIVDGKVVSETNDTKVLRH
Chain of UniProt P01130 (P01130 whole entry): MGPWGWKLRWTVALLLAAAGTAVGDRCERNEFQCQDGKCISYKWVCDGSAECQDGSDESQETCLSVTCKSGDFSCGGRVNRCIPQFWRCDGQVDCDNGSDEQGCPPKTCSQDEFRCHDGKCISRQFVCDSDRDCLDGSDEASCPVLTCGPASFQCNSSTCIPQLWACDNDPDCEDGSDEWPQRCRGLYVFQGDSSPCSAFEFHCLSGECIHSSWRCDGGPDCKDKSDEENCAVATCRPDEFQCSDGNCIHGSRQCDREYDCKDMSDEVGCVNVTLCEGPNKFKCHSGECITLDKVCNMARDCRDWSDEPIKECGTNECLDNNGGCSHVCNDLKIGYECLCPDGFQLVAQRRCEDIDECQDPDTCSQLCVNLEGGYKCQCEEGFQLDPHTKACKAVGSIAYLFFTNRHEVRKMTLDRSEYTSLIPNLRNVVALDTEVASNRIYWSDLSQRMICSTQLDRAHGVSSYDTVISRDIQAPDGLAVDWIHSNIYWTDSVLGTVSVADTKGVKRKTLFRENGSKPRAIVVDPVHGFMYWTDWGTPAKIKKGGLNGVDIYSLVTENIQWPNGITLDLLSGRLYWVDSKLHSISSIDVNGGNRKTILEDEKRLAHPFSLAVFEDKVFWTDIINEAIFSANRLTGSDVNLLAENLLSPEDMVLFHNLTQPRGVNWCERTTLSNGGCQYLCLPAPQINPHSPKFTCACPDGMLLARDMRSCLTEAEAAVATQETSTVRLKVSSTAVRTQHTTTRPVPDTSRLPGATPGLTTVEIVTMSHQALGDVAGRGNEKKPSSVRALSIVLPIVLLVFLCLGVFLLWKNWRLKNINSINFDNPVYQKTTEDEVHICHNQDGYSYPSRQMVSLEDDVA
Chain of UniProt P06213 (P06213 whole entry): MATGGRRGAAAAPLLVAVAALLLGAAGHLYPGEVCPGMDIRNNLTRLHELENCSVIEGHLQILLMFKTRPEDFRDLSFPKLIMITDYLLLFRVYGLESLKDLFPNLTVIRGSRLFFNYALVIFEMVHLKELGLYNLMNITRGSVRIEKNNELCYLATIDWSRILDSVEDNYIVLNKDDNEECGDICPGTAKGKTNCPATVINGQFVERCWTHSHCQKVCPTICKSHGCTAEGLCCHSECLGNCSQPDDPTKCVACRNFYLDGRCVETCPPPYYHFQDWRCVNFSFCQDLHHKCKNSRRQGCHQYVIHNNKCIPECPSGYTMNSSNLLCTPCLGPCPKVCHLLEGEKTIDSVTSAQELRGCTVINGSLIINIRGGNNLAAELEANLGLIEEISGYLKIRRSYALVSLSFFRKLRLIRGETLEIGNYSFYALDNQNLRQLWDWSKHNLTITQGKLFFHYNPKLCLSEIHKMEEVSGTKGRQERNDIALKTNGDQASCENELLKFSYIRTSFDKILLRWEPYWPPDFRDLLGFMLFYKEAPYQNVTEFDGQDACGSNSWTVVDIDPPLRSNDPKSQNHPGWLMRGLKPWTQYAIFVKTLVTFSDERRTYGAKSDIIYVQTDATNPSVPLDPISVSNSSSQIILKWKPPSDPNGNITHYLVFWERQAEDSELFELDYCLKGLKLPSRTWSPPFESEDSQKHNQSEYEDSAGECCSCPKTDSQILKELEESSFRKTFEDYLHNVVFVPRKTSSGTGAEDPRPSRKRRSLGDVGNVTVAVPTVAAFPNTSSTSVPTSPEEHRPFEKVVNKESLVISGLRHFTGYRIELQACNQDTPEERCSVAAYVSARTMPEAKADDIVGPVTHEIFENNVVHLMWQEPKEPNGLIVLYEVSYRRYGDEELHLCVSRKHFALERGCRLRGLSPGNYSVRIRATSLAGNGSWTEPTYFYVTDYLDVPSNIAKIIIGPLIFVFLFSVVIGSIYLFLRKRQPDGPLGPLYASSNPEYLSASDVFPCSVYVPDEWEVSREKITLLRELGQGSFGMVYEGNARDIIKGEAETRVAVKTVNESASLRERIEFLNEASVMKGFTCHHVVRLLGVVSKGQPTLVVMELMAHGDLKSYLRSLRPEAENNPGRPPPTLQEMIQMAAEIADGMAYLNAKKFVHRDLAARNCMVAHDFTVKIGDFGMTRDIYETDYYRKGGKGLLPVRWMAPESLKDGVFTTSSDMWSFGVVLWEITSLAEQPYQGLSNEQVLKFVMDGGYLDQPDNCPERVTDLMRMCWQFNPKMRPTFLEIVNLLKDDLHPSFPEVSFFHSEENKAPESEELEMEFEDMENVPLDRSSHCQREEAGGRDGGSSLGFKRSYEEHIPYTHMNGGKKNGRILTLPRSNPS

Target | lysine labeling ratio R10:1
CD58 (lysine site: K78) (UniProt P19256) | 8.22 (inactive)
NUCB1 (lysine site: K183) (UniProt Q02818) | 3.16 (inactive)
SMC2 (lysine site: K963) (UniProt O95347) | 2.26 (inactive)
UniProt Q15149 (lysine site: K2339) | 4.2 (inactive)
ROBO1 (lysine site: K214) (UniProt Q9Y6N7) | 4.58 (inactive)
KRT18 (lysine site: K118) (UniProt P05783) | 6.22 (inactive)
SUB1 (lysine site: K97) (UniProt P53999) | 6.03 (inactive)
MCAM (lysine site: K217) (UniProt P43121) | 2.14 (inactive)
VAPB (lysine site: K174) (UniProt O95292) | 1.61 (active)
LAMA5 (lysine site: K113) (UniProt O15230) | 4.71 (inactive)
RARS (lysine site: K471) (UniProt P54136) | 2.85 (inactive)
INSR (lysine site: K903) (UniProt P06213) | 2.04 (inactive)
ITGAV (lysine site: K535) (UniProt P06756) | 1.58 (active)
CD109 (lysine site: K491) (UniProt Q6YHK3) | 2.99 (inactive)
UniProt Q8WXD0 (lysine site: K130) | 1.74 (active)
TLN1 (lysine site: K1171) (UniProt Q9Y490) | 1.76 (active)
GALNT2 (lysine site: K509) (UniProt Q10471) | 3.5 (inactive)
ECE1 (lysine site: K676) (UniProt P42892) | 3.15 (inactive)
LDLR (lysine site: K518) (UniProt P01130) | 1.72 (active)
IGF2R (lysine site: K1576) (UniProt P11717) | 0.605 (active)
F11R (lysine site: K47) (UniProt Q9Y624) | 5.07 (inactive)
NUMA1 (lysine site: K925) (UniProt Q14980) | 2.01 (inactive)
RPL3 (lysine site: K250) (UniProt P39023) | 2.54 (inactive)
